Cruzain noTriton: cruzain (T. cruzi) inhibition without detergent. 200,000 compounds, 2.3% hits. purified cruzain, Z-FR-AMC fluorescence, no detergent. Potency, µM, hits mostly inhibitors; also: nearly all actives have a fitted effect of over 40% in size
Target sequence (P25779 123-467 limits assumed): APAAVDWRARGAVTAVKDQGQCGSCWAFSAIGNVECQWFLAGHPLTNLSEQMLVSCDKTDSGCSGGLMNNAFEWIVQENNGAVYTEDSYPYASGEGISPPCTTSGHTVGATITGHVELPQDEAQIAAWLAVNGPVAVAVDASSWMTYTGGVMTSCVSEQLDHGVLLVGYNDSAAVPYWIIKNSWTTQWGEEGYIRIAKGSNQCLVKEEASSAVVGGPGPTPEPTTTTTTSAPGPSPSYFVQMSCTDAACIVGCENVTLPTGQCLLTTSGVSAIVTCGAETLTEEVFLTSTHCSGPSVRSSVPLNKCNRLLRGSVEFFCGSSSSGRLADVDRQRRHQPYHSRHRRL
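Purified cruzain at 1.5 nM, pre-incubated 15 min with compound at room temperature in 100 mM sodium acetate pH 5.5, 5 mM DTT, 0.00005% Triton X-100. Reaction started with 2 uM Z-FR-AMC; AMC fluorescence increase over 60 s gives rate.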
Cruzain inh Det: blocks cruzain activity in presence of Triton detergent | AID 1478 | Potency, µM, actives largely listed as inhibitors | 200,000 compounds, 0.43% hits | purified cruzain, Z-FR-AMC fluorescence, 0.01% Triton; also: nearly all actives have a fitted effect of over 40% in size
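Detergent-containing arm of a paired screen for aggregation-based inhibition: 0.01% Triton X-100 present. Cruzain at 1.5 nM cleaved 2 uM Z-FR-AMC at pH 5.5 with 5 mM DTT; AMC fluorescence gain over 60 s measured activity.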
Papain inh: papain (Carica papaya) inhibition counter-screen; shares compounds with Cruzain inh Det; purified papain, Z-FR-AMC fluorescence cleavage; Potency, µM, actives largely listed as inhibitors; 410 compounds, 41% hits; AID 2161; also: nearly all actives have a fitted effect of over 35% in size
Target sequence (P00784 whole entry, looked up): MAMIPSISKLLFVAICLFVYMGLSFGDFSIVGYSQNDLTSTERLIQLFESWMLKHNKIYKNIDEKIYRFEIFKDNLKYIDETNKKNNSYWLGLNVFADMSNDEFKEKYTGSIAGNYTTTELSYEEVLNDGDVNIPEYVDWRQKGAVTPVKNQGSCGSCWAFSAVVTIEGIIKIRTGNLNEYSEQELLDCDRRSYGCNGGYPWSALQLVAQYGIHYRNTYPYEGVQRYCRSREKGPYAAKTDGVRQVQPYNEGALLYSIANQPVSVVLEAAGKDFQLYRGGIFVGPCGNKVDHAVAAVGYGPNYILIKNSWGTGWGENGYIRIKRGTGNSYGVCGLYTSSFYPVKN
Of the large screens only hits and unclear results are named; the others gave an inactive call (follow-up assays come after a bar, where shown). Most compounds without a hit are left out; they make up all but 2.6% or so of the library. Calls follow the shape of the dose curve; as a rule, active = well fitted curve in the direction sought with a large enough effect; inconclusive = small, poorly fitted or top-dose-only effect, or another doubt; inactive = no such curve, though single readings can be large; an effect the other way counts as inactive or inconclusive.

O=C(Nc1ccc(N2CCN(C(=O)c3ccccc3)CC2)cc1)c1ccc(Br)o1	Cruzain noTriton inconclusive
COc1cccc(Nc2nc(C#N)nc(NC3CCCC3)n2)c1	none (no result: Cruzain noTriton, Cruzain inh Det) | Papain inh 0.282µM
COc1cc2cc(CN(Cc3nnnn3Cc3ccco3)C3CCCCC3)c(=O)[nH]c2cc1OC	Cruzain noTriton 7.94µM, Cruzain inh Det 7.08µM | Papain inh 28.2µM
Cc1ccccc1Cn1c(=O)n(CCc2ccccc2)c(=O)c2c(C)c(C)sc21	none
Cc1ccc2[nH]c(=O)c(CN(Cc3ccco3)Cc3nnnn3Cc3ccco3)cc2c1	none (no result: Cruzain noTriton, Cruzain inh Det) | Papain inh inactive
Cc1ccc2c(c1)C(CCN)C(=O)N2Cc1ccccc1 (stereo not given)	none
O=C(CSc1nc2c(cnn2-c2ccc(F)cc2)c(=O)[nH]1)Nc1ccc(Br)cc1	none
O=C(NCC1CC1)c1ccc2nc(-c3ccoc3)c(-c3ccoc3)nc2c1	none (no result: Cruzain noTriton, Cruzain inh Det) | Papain inh inactive
O=C(Nc1ccc(Cl)c(Cl)c1)Nc1ccc(N2CCCC2)c(S(=O)(=O)Nc2ccccc2Cl)c1	Cruzain noTriton inconclusive
Cc1cc(C)cc(OCCCn2c(CCNC(=O)C3CCCCC3)nc3ccccc32)c1	Cruzain inh Det 2µM | Papain inh 25µM
COc1ccc2c(c1)C(=O)[C@H](OC(=O)Nc1ccc(C)c(Br)c1)[C@@H](c1ccc(OC)c(Br)c1)O2	Cruzain noTriton inconclusive
CN(C)c1ccc(-c2nn3c(-c4cc(-c5ccccc5)n[nH]4)nnc3s2)cc1	none (no result: Cruzain noTriton, Cruzain inh Det) | Papain inh inactive
CC(C)c1ccc(NS(=O)(=O)c2ccc3[nH]cc(C(=O)NCCc4ccccc4)c(=O)c3c2)cc1	none
COc1cc2c(cc1NC(=O)COC(=O)[C@@H](NS(=O)(=O)c1ccccc1)C(C)C)oc1ccccc12	Cruzain noTriton inconclusive
Cc1cc(C)nc(NC(=NCCc2c[nH]c3ccccc23)NC(=O)c2ccco2)n1	Cruzain noTriton inconclusive
COc1cc(OC)cc(C(=O)NCC(=O)OCC(=O)NC(C)(C)C)c1	none
CCCc1cc(=O)oc2c3c(ccc12)OCN(Cc1ccccc1OC)C3	none
O=C(O)c1ccc(S(=O)(=O)c2ccccc2)cc1	none
O=S(=O)(c1ccc(Cl)cc1)c1nnn2c1nc(NCc1ccccc1)c1sccc12	none
CC(C)Nc1oc(-c2ccccc2)nc1-c1cccc2ccccc12	none
Cc1ccc(S(=O)(=O)c2nc(-c3ccco3)oc2NCC2CCCO2)cc1 (stereo not given)	Cruzain noTriton 10µM, Cruzain inh Det 11µM | Papain inh inactive
CCN(CC)CCOC(=O)c1ccc(Nc2c3c(nc4ccccc24)CCC3)cc1	none
C=C(C)CSc1nc(-c2ccccc2)cc(-c2ccc(OC)cc2)c1C#N	none
C/C(=N\NC(=O)c1ccc(CN(C)S(=O)(=O)c2ccc(C)cc2)cc1)c1ccc(OC(F)F)cc1	none
O=C(N/N=C/c1cc(Br)ccc1O)c1ccccc1Cl	none
O=C(CSc1nc2c([nH]c3ccccc32)c(=O)n1-c1ccc(F)cc1)Nc1ccc2c(c1)OCO2	none
COc1ccccc1CNC(=O)C(=O)NCC(c1ccc2c(c1)OCO2)N1CCOCC1 (stereo not given)	none
CCOc1ccc(C(=O)COC(=O)CNC(=O)C2CCCCC2)cc1	none (no result: Cruzain noTriton, Cruzain inh Det) | Papain inh inactive
O=C(c1ccc(F)cc1)N1CCN(CCc2ccncc2)CC1	none
COc1nc(C#N)nc(N2CCCC2)n1	none (no result: Cruzain noTriton, Cruzain inh Det) | Papain inh 4µM
Cc1cccc(C)c1OCCn1c(CCNC(=O)C2CCCCC2)nc2ccccc21	Cruzain inh Det 3.5µM | Papain inh inactive
Cn1cc(-c2nc3cncnc3n(Cc3ccc(F)cc3)c2=O)c2ccccc21	none
CCN(CC)C(=O)c1sc2c(c1C)c(=O)n(-c1ccc(C)c(C)c1)c(=O)n2CC(=O)Nc1ccc(OC)cc1OC	Cruzain noTriton inconclusive
CCCCN(CC)CCCNC(=O)c1cc2c(=O)[nH]c3ccccc3c2n1C	none
CCC1CCCCN1C(=O)CCS(=O)(=O)c1cc2c(cc1C)NC(=O)CO2 (stereo not given)	none
CN1/C(=C\C(=S)NC(=O)c2ccc([N+](=O)[O-])cc2)C(C)(C)c2ccccc21	Cruzain noTriton inconclusive
Cc1ccc(CN(Cc2cc3cc4c(cc3[nH]c2=O)OCCO4)Cc2nnnn2Cc2ccco2)cc1	Cruzain inh Det 20µM | Papain inh inactive
COc1ccc(C2=N[C@@H](C(C)C)CO2)cc1	none
Cc1cccc(OCCCn2c(CCNC(=O)C3CCCCC3)nc3ccccc32)c1	Cruzain inh Det 2µM | Papain inh 16µM
Cc1cc(C)c2nc(N(Cc3cccnc3)C(=O)Cc3ccccc3)sc2c1	none
CCc1ccc2[nH]c(=O)c(CN(Cc3ccco3)Cc3nnnn3Cc3ccco3)cc2c1	none (no result: Cruzain noTriton, Cruzain inh Det) | Papain inh inactive
FC(F)(F)c1ccccc1-c1nccc(-n2ccnc2)n1	none
COc1ccc(NC(=O)CCc2nc3cccnc3n2-c2ccccc2)cc1Cl	none
O=C(Nc1ccc(F)cc1)NC1CCCCC1	none
O=C1OC(/C=C/c2ccc(Cl)cc2)=NC/1=C/c1ccco1	Cruzain noTriton 16µM, Cruzain inh Det 2.5µM | Papain inh inactive
COc1ccc(Nc2cc(C(=O)NCc3cccs3)c3ccccc3n2)cc1	Cruzain noTriton inconclusive
COC(=O)NC(c1ccc2c(c1)OCO2)C(C(=O)OC)C(=O)OC (stereo not given)	none
CCCCOc1ccc(C2=NC(c3ccccc3)=Nc3ccc(OC)cc3N2)cc1	none
Cc1ccc(C)c(Nc2nc(-c3ccccc3)c3cc(Br)ccc3n2)c1	Cruzain noTriton inconclusive
O=C(N/N=C\c1ccccc1O)c1ccccc1O	Cruzain noTriton 32µM | Papain inh inactive
CCOc1ccc(NC(=O)c2ccc(CNc3c(NC4CCCCC4)c(=O)c3=O)cc2)cc1	Cruzain noTriton 4µM | Papain inh inactive
CCn1ccc2cc(S(=O)(=O)N3CCC(C(=O)NCCc4ccc(SC)cc4)CC3)ccc21	none
O=c1c(-c2ccc(F)cc2)nc2cnc(N3CCNCC3)nc2n1Cc1ccc(F)cc1	none
COC(=O)Sc1nc(N2CCOCC2)c2c(c1C#N)CC(C)(C)OC2	Cruzain noTriton 16µM, Cruzain inh Det 10µM | Papain inh 16µM
Cc1csc2nc(-c3cccc(NC(=O)c4c(F)cccc4F)c3)cn12	Cruzain noTriton inconclusive
Cc1nnc2c(N3CCN(c4ccccc4)CC3)nc3ccc(C(=O)c4ccccc4)cc3n12	none
N#Cc1nc(N2CCCCC2)nc(N(c2ccccc2)c2ccccc2)n1	none (no result: Cruzain noTriton, Cruzain inh Det) | Papain inh 2.8µM
COc1ccc(-c2nc(NC(=O)c3ccc(OCC(=O)N4CCOCC4)c(OC)c3)sc2C)cc1	Cruzain noTriton inconclusive
CCc1ccc(OCCCCn2c(CCNC(=O)C3CCCCC3)nc3ccccc32)cc1	none (no result: Cruzain noTriton, Cruzain inh Det) | Papain inh 22µM
Cn1c(C(=O)NCCN2CCN(c3ccccc3F)CC2)cc2c(=O)n(C)c3ccccc3c21	none
O=C(NCCc1nc2ccccc2n1CCOc1ccc(Cl)cc1)C1CCCCC1	Cruzain inh Det 1.3µM | Papain inh 8.9µM
CCc1ccc(NC(=O)CC2C(=O)N(c3ccccc3)C(=O)N2C(C)C)cc1 (stereo not given)	none
Cc1c(C(=O)N(C)C)sc2c1c(=O)n(-c1ccc(Cl)cc1)c(=O)n2CC(=O)C(C)(C)C	none
CCc1ccc2[nH]c(=O)c(CN(Cc3ccccc3)Cc3nnnn3Cc3ccccc3)cc2c1	none (no result: Cruzain noTriton, Cruzain inh Det) | Papain inh inactive
CN(C)c1ccc(C(CNS(=O)(=O)c2ccc(F)cc2)c2c[nH]c3ccccc23)cc1 (stereo not given)	Cruzain noTriton 31.6µM
CCNC(=O)c1c(NC(=O)c2nc(S(=O)(=O)CC)ncc2Cl)sc2c1CCCC2	none
COc1cc(OC)c(NC(=O)CCCn2nc(C)c3sc4ccccc4c3c2=O)cc1Cl	none
N#Cc1nc(Nc2ccc(-c3ccccc3)cc2)nc(NC2CCCC2)n1	none (no result: Cruzain noTriton, Cruzain inh Det) | Papain inh 3.55µM
COc1ccc(Cl)cc1NC(=O)c1cc2c(s1)-c1ccccc1OC2	none
O=C(NC1CC1)c1ccc2nc(-c3ccco3)c(-c3ccco3)nc2c1	none (no result: Cruzain noTriton, Cruzain inh Det) | Papain inh 32µM
O=C1NN(c2ccc(Cl)c(Cl)c2)C(=O)/C1=C/c1cccc(OC(=O)c2cccs2)c1	Cruzain inh Det 20µM | Papain inh 18µM

From PubChem
